# Laboratory results: the supplement of paper PMC12067926
# Legend:
# Test in all cases: relative growth (AUC of 72 h growth curve relative to DMSO control, dAUC) (ratio); higher = more growth (less inhibition), active = hit call of the paper
# Conditions in all cases: 20 µM;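 active = growth AUC significantly below the DMSO wells by Dunnett test; inactive = the rest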
# [1] = test system: Prolinoborus 1 (Prolinoborus fasciculus)
# Method in brief: (§1)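 Isolates from Icelandic stream sediments and Silwood Park soil, along with whole sediment communities, were grown in Luria–Bertani medium to carrying capacity and diluted 1:100 into 96-well plates with each chemical at 20 µM (1% DMSO). A600 was measured hourly for 72 h, and values were averaged over three biological replicates. Relative growth (dAUC) is the spline-integrated growth-curve area over the mean of the DMSO controls.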
# [2] = test system: Pseudomonas 1 (Pseudomonas baetica)
# Method in brief: as §1
# [3] = test system: Pseudomonas 2 (Pseudomonas vancouverensis)
# Method in brief: as §1
# [4] = test system: Pseudomonas 3 (Pseudomonas mandelii)
# Method in brief: as §1
# [5] = test system: Pseudomonas 4 (Pseudomonas peli)
# Method in brief: as §1
# [6] = test system: Pseudomonas 5 (Pseudomonas baetica)
# Method in brief: as §1
# [7] = test system: Pseudomonas 6 (Pseudomonas sp.)
# Method in brief: as §1
# [8] = test system: Rhizobium 1 (Rhizobium herbae)
# Method in brief: as §1
# [9] = test system: Serratia 1 (Serratia sp. 2015-2462-01)
# Method in brief: as §1
# [10] = test system: Sphingomonas 2 (Sphingomonas sp.)
# Method in brief: as §1
Structure (SMILES),relative growth [1],relative growth [2],relative growth [3],relative growth [4],relative growth [5],relative growth [6],relative growth [7],relative growth [8],relative growth [9],relative growth [10]
COP(=S)(OC)Oc1ccc(SC)c(C)c1,0.975 (inactive),0.988 (inactive),0.973 (inactive),1.01 (inactive),0.957 (inactive),1.01 (inactive),1.01 (inactive),0.937 (inactive),0.998 (inactive),0.974 (inactive)
CC1(C)C(C=C(Cl)Cl)C1C(=O)OCc1cccc(Oc2ccccc2)c1 (stereo not given),0.985 (inactive),1.13 (inactive),0.97 (inactive),1 (inactive),0.979 (inactive),1.05 (inactive),1.13 (inactive),0.958 (inactive),0.964 (inactive),1.02 (inactive)
CNC(=O)Oc1cccc2ccccc12,1 (inactive),0.973 (inactive),1.04 (inactive),0.996 (inactive),1.01 (inactive),1.04 (inactive),1.12 (inactive),0.906 (inactive),0.932 (inactive),0.986 (inactive)
CCCSP(=O)(OCC)Oc1ccc(Br)cc1Cl (stereo not given),1.01 (inactive),1.12 (inactive),1.08 (inactive),1.1 (inactive),0.975 (inactive),1.01 (inactive),1.04 (inactive),0.931 (inactive),0.955 (inactive),1.09 (inactive)
CC(C)OC(=O)C(C(=O)OC(C)C)=C1SCCS1,0.947 (inactive),1.16 (inactive),0.995 (inactive),1.04 (inactive),0.947 (inactive),1.03 (inactive),1.09 (inactive),0.897 (inactive),0.96 (inactive),1.1 (inactive)
N#CCNC(=O)c1cnccc1C(F)(F)F,1.03 (inactive),1.05 (inactive),0.996 (inactive),0.97 (inactive),0.996 (inactive),1.01 (inactive),1.07 (inactive),0.857 (inactive),0.947 (inactive),1.08 (inactive)
Cc1cc(C(F)(C(F)(F)F)C(F)(F)F)ccc1NC(=O)c1cccc(I)c1C(=O)NC(C)(C)CS(C)(=O)=O,0.933 (inactive),0.728 (inactive),0.842 (active),0.883 (inactive),1.13 (inactive),0.92 (inactive),0.776 (inactive),0.937 (inactive),1.19,0.654 (active)
CSc1nnc(C(C)(C)C)c(=O)n1N,0.951 (inactive),0.717 (inactive),0.997 (inactive),0.984 (inactive),1.01 (inactive),0.998 (inactive),0.948 (inactive),0.958 (inactive),0.995 (inactive),0.779 (inactive)
COc1ncc(F)c2nc(S(=O)(=O)Nc3c(F)cccc3F)nn12,1.01 (inactive),1.05 (inactive),1.02 (inactive),1.01 (inactive),0.989 (inactive),0.958 (inactive),0.99 (inactive),0.982 (inactive),1.03 (inactive),1.04 (inactive)
CC(Oc1ccc(Oc2nc3ccc(Cl)cc3o2)cc1)C(=O)O (stereo not given),0.978 (inactive),0.948 (inactive),1 (inactive),0.97 (inactive),1.01 (inactive),0.962 (inactive),0.916 (inactive),1.07 (inactive),1.04 (inactive),1.12 (inactive)
CC1(C)[C@H](C(=O)O[C@H](C#N)c2cccc(Oc3ccccc3)c2)[C@@H]1C=C(Br)Br,1.01 (inactive),1.04 (inactive),1.03 (inactive),1.03 (inactive),1.01 (inactive),1.06 (inactive),1.14 (inactive),1.23 (inactive),1 (inactive),1.12 (inactive)
COCC(=O)N(c1c(C)cccc1C)C(C)C(=O)OC (stereo not given),0.923 (inactive),1.06 (inactive),1.01 (inactive),1 (inactive),0.995 (inactive),1.02 (inactive),1.03 (inactive),0.907 (inactive),0.994 (inactive),1.05 (inactive)
N#Cc1sc2c(=O)c3ccccc3c(=O)c=2sc1C#N,1.03 (inactive),0.913 (inactive),0.929 (inactive),0.887 (active),1.07 (inactive),0.962 (inactive),0.885 (inactive),1 (inactive),0.862 (inactive),1.01 (inactive)
O=[N+]([O-])/N=C1\NCCN1Cc1ccc(Cl)nc1,0.987 (inactive),0.857 (inactive),0.973 (inactive),1.04 (inactive),1.01 (inactive),0.978 (inactive),0.932 (inactive),0.991 (inactive),0.968 (inactive),0.979 (inactive)
CC1=NNC(=O)N(/N=C/c2cccnc2)C1,1.05 (inactive),0.636 (inactive),1.03 (inactive),0.986 (inactive),0.986 (inactive),0.971 (inactive),0.931 (inactive),1.03 (inactive),0.937 (inactive),1.03 (inactive)
C[N+](C)(C)CCCl,0.959 (inactive),1.07 (inactive),1.03 (inactive),1.01 (inactive),1.04 (inactive),1.02 (inactive),1.07 (inactive),0.998 (inactive),0.962 (inactive),1.02 (inactive)
O=C(NC(=O)c1c(F)cccc1F)Nc1ccc(Cl)cc1,0.965 (inactive),1.06 (inactive),1.01 (inactive),1.04 (inactive),1.02 (inactive),1.01 (inactive),1.05 (inactive),1.06 (inactive),0.988 (inactive),1.02 (inactive)
Cc1nc(N(C)C)nc(OC(=O)N(C)C)c1C,0.948 (inactive),1 (inactive),0.96 (inactive),0.978 (inactive),0.949 (inactive),0.991 (inactive),1.02 (inactive),1.22 (inactive),0.992 (inactive),0.968 (inactive)
CS(=O)(=O)c1ccc(C(=O)C2C(=O)CCCC2=O)c([N+](=O)[O-])c1,0.983 (inactive),1.06 (inactive),1.02 (inactive),1.03 (inactive),1.05 (inactive),0.998 (inactive),0.96 (inactive),1.15 (inactive),1 (inactive),1.1 (inactive)
COC(=O)NC(=S)Nc1ccccc1NC(=S)NC(=O)OC,0.975 (inactive),1.04 (inactive),0.969 (inactive),0.99 (inactive),0.95 (inactive),1.06 (inactive),1.14 (inactive),0.959 (inactive),0.987 (inactive),1.01 (inactive)
CCOC(=O)CC(SP(=S)(OC)OC)C(=O)OCC (stereo not given),1.01 (inactive),1.03 (inactive),1.05 (inactive),1.05 (inactive),1.04 (inactive),0.994 (inactive),1.09 (inactive),0.984 (inactive),1.01 (inactive),1.15 (inactive)
Oc1ccc(Cl)cc1Cc1cc(Cl)ccc1O,0.0645 (active),0.805 (inactive),0.755 (active),0.8 (active),0.674 (active),0.817 (active),0.922 (inactive),0.0117 (active),0.46 (active),0.0145 (active)
ClC1C(Cl)C(Cl)C(Cl)C(Cl)C1Cl (stereo not given),0.987 (inactive),1.04 (inactive),0.993 (inactive),0.99 (inactive),0.982 (inactive),1.04 (inactive),1.02 (inactive),0.826 (inactive),0.97 (inactive),0.949 (inactive)
CC1(C)[C@H](/C=C(\Cl)C(F)(F)F)[C@@H]1C(=O)OC(C#N)c1cccc(Oc2ccccc2)c1 (stereo not given in full),0.983 (inactive),1.07 (inactive),1.02 (inactive),1.05 (inactive),0.999 (inactive),1.08 (inactive),1.16 (inactive),1.28 (inactive),1.01 (inactive),0.868 (inactive)
CC1COC(Cn2cncn2)(c2ccc(Oc3ccc(Cl)cc3)cc2Cl)O1 (stereo not given),1.04 (inactive),1.06 (inactive),0.99 (inactive),1.06 (inactive),1.01 (inactive),1.03 (inactive),1.08 (inactive),0.952 (inactive),1.01 (inactive),1.06 (inactive)
COP(=S)(OC)SCN1C(=O)c2ccccc2C1=O,1.08 (inactive),0.986 (inactive),0.981 (inactive),0.971 (inactive),0.962 (inactive),1.03 (inactive),1.12 (inactive),0.943 (inactive),0.972 (inactive),1.01 (inactive)
COc1ccc(C(=CC(=O)N2CCOCC2)c2ccc(Cl)cc2)cc1OC (mixture of isomers),0.994 (inactive),1.09 (inactive),0.999 (inactive),1.03 (inactive),1.01 (inactive),0.972 (inactive),0.951 (inactive),1.02 (inactive),0.978 (inactive),1.12 (inactive)
Cc1cc(C)nc(Nc2ccccc2)n1,0.979 (inactive),0.925 (inactive),0.956 (inactive),1.03 (inactive),0.947 (inactive),0.99 (inactive),1.03 (inactive),0.868 (inactive),0.937 (inactive),0.984 (inactive)
CCCN(CCC)C(=O)SCc1ccccc1,1.01 (inactive),1.03 (inactive),1.05 (inactive),1.09 (inactive),0.979 (inactive),1.06 (inactive),1.13 (inactive),1.05 (inactive),0.998 (inactive),1.06 (inactive)
